Calls of active or inactive are those of the source. Unless noted, how the calls were made is not given here.

The values that follow come from PubChem BioAssay.

Experiment [1] in a line: anti-His antibody binders, primary screen, artefact control for SMM control protein annotation, biochemical, small-molecule microarray, 635 nm fluorescence (AID 1128).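 Further: score merges feature fluorescence with signal-to-noise for each printed compound spot.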 The settings on record: anti-His Alexa647 antibody binding, higher = more signal.
For experiment [2], the system named is Human papillomavirus type 1a E7 protein (residues 1-88). As to the kind of experiment: HPV1a E7 small-molecule binders, primary screen, biochemical, small-molecule microarray, residues 1-88, 635 nm (AID 1129). The settings on record: small-molecule microarray binding, fluorescence 635 nm; higher = more signal.
In experiment [3] the target is Focal adhesion kinase 1 (Homo sapiens) (UniProt Q05397). The experiment in a line: small-molecule microarray binders of FAK, primary screen, biochemical, 635/667 nm fluorescence, BSA, DTT (AID 1130).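 Further: composite of spot emission at 667 nm and signal to noise over triplicate slides.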 To be noted: PTK2 binding, 635 nm fluorescence, higher = more signal.
Sequence of Focal adhesion kinase 1 (Homo sapiens) (Q05397 whole entry, looked up): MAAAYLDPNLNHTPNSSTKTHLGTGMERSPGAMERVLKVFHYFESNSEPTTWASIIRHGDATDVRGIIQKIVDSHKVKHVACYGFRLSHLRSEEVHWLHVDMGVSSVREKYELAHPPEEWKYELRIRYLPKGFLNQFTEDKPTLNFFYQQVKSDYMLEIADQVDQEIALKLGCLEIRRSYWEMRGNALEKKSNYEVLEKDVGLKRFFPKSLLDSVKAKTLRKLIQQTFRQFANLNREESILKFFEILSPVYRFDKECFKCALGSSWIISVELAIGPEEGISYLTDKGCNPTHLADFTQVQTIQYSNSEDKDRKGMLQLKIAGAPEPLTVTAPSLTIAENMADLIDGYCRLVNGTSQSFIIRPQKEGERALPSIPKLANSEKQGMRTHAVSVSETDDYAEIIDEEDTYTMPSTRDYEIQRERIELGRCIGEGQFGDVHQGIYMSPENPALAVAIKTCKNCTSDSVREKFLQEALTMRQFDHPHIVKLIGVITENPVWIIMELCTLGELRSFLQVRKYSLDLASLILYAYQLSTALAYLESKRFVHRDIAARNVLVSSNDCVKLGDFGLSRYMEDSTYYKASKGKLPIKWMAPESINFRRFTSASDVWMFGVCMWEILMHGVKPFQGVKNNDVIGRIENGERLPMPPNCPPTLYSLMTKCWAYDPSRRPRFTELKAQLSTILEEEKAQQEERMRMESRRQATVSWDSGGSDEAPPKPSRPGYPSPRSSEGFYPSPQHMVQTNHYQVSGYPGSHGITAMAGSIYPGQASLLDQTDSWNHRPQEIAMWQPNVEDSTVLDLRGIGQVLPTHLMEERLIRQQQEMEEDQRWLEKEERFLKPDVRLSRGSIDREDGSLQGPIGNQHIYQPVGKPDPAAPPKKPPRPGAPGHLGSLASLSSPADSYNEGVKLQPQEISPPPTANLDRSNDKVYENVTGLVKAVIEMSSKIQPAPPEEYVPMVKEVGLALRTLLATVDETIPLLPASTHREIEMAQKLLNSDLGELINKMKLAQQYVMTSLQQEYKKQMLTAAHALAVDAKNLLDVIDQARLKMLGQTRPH
Experiment [4] deals with Fibrinogen (Alexa647-labelled). The experiment in a line: fibrinogen binders on compound microarrays, profiling panel, artefact control for SMM control-protein annotation, biochemical, small-molecule microarray, 635/667 nm fluorescence (AID 1131).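 Further: z-score merges 667 nm fluorescence with per-spot signal-to-noise over triplicate slides.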 The settings on record: fibrinogen-A647 binding fluorescence, higher = more signal.
The target of experiment [5] is Follistatin (Homo sapiens) (UniProt P19883). The experiment in a line: follistatin binders on small-molecule microarrays, primary screen, biochemical, small-molecule microarray, 635/667 nm fluorescence (AID 1132). To be noted: FST binding, 635 nm fluorescence, higher = more signal.
Sequence of Follistatin (Homo sapiens) (P19883 whole entry, looked up): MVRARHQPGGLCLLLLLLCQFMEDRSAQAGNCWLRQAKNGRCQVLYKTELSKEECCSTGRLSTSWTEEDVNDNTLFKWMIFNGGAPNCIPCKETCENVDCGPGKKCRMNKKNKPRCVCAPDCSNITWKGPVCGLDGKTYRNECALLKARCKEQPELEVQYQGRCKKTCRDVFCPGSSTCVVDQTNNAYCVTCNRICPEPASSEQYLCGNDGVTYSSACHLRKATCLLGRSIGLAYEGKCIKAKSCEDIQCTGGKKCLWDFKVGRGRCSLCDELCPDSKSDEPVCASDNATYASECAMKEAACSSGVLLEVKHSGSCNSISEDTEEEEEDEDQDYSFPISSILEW
Experiment [6] deals with Fibroblast growth factor 2 (Homo sapiens) (UniProt P09038). The experiment in a line: FGF2 binders on small-molecule microarrays, primary screen, biochemical, small-molecule microarray, 635/667 nm fluorescence (AID 1133). The settings on record: small-molecule microarray binding, FGF2, fluorescence 635/667; higher = more signal.
Sequence of Fibroblast growth factor 2 (Homo sapiens) (P09038 whole entry, looked up): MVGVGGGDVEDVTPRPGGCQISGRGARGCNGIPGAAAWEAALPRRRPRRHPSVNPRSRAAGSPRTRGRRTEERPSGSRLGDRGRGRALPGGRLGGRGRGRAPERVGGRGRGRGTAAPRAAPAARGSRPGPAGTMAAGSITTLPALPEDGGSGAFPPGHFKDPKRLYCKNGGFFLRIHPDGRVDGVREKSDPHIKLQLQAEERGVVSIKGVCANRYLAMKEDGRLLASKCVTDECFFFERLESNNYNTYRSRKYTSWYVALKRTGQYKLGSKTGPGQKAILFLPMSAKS
The nature of experiment [7]: mitochondrial membrane potential change in A549 cells, profiling panel, cell-based, JC-1 fluorescence, basal, 24 h, 100 nL (AID 1138).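 Further: A549 lung adenocarcinoma cells under basal conditions with no added stimulus; test concentration not given here.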 To be noted: higher = more signal.
Experiment [8] has as its system Lefty1. The experiment in a line: Lefty1 binders on small-molecule microarrays, primary screen, biochemical, small-molecule microarray, 635/667 nm fluorescence (AID 1139). The settings on record: small-molecule microarray binding, fluorescence 635/667; higher = more signal.
Experiment [9] concerns wheat germ agglutinin (Triticum aestivum), Alexa647-labelled. As to the kind of experiment: wheat germ agglutinin binders on compound microarrays, profiling panel, artefact control for SMM control-protein annotation, biochemical, small-molecule microarray, 635/667 nm fluorescence (AID 1140).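 Further: score merges 667 nm feature emission with signal to noise over triplicate slides.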 The settings on record: WGA-A647 binding, 635 nm fluorescence, higher = more signal.

Experiment [10] concerns the target Luciferin 4-monooxygenase (Photinus pyralis) (UniProt P08659). The experiment in a line: firefly luciferase enzyme inhibitors, primary screen, biochemical, luminescence, purified enzyme, 2006 set (AID 1141).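 Further: cell-free assay with purified firefly luciferase at 100 ng per well in PBS; test concentration not given here.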 To be noted: SteadyGlo luminescence, 30 min, higher = more signal, called active from +8 up or from −8 down.
Experiment [11] concerns Wnt5a (protein binding on small-molecule microarray). As to the kind of experiment: Wnt5a binders on small-molecule microarray, primary screen, biophysical, 635/667 nm fluorescence (AID 1142).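 Further: fluorescence read at 667 nm with signal to noise per printed feature.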 To be noted: 635 nm fluorescence, higher = more signal.
The nature of experiment [12]: cell viability in Huh7 cells, primary screen, cytotoxicity control for HCV replication inhibitor project, CellTiter-Glo luminescence, basal, 48 h (AID 1143).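 Further: Huh7 hepatoma cells carrying a hepatitis C replication reporter with no stimulus; test concentration not given here.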 To be noted: Huh7 HCV replicon, higher = more signal, called active from +8 up or from −8 down. On the technique in general: ATP-based viability assays read luminescence as a measure of living cells.
Experiment [13] in a line: P. aeruginosa biofilm formation inhibitors, primary screen, PAO1 strain, BacTiter-Glo luminescence, LB-PBS (AID 1144). The settings on record: 12 h, higher = more signal.
A short description of experiment [14]: CREB reporter modulators without forskolin, primary screen, cell-based, PC12, CRE-LacZ reporter, unstimulated (AID 1145). The settings on record: no forskolin, luminescence, 4.5 h, higher = more signal, called active from +8 up or from −8 down.
Experiment [15] is described as follows: CREB reporter modulators under forskolin, primary screen, cell-based, PC12, CRE-LacZ reporter, forskolin-stimulated (AID 1146).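 Further: PC12 cells with 6xCRE LacZ reporter stimulated by forskolin 10 µM; beta-galactosidase reporter signal reflecting CREB driven transcription.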 To be noted: luminescence, 4.5 h, higher = more signal, called active from +8 up or from −8 down.
Experiment [16] addresses Streptavidin (Streptomyces avidinii) (UniProt P22629). The experiment in a line: streptavidin binders on small-molecule microarray, primary screen, artefact control for SMM compound annotation, biophysical, 635/667 nm fluorescence (AID 1147).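 Further: signal reflects streptavidin binding to arrayed compounds as a control protein.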 To be noted: streptavidin binding, higher = more signal.
A short description of experiment [17]: small-molecule binders of probe aInhba, primary screen, biochemical, small-molecule microarray, 635/667 nm fluorescence (AID 1148).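 Further: score merges 667nm spot fluorescence with signal-to-noise for antibody binding to printed compounds.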 To be noted: higher = more signal.
Experiment [18] concerns the target Torsin-1A (Homo sapiens) (UniProt O14656). As to the kind of experiment: torsin A binders from cell lysate, primary screen, small-molecule microarray, wild-type, 635/667 nm (AID 1149). The settings on record: COS7 hTOR1A-WT lysate, 635 nm fluorescence, higher = more signal.
Experiment [19] shares this target. As to the kind of experiment: small-molecule binders of mutant TOR1A in lysate, primary screen, cell lysate, small-molecule microarray, COS7 lysate, 635/667 nm fluorescence (AID 1150).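 Further: score pools 667 nm emission and signal to noise measuring lysate protein binding.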 The settings on record: COS7 hTOR1A mutant lysate, 635 nm fluorescence, higher = more signal.
Experiment [20] relates to Sonic hedgehog protein (Shh). As to the kind of experiment: small-molecule binders of Shh protein, primary screen, biochemical, small-molecule microarray, 635/667 nm fluorescence (AID 1151).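 Further: Shh protein binding to compounds spotted on small-molecule microarray slides; score combines spot fluorescence intensity with signal-to-noise across triplicate slides.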 The settings on record: small-molecule microarray binding, 635 nm fluorescence; higher = more signal.

Sequence of Streptavidin (Streptomyces avidinii) (P22629 whole entry, looked up): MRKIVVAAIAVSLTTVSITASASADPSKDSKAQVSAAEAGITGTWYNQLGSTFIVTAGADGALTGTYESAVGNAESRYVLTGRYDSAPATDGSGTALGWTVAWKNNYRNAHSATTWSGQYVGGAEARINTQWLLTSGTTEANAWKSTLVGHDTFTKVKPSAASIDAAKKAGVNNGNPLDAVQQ
Sequence of Torsin-1A (Homo sapiens) (O14656 whole entry, looked up): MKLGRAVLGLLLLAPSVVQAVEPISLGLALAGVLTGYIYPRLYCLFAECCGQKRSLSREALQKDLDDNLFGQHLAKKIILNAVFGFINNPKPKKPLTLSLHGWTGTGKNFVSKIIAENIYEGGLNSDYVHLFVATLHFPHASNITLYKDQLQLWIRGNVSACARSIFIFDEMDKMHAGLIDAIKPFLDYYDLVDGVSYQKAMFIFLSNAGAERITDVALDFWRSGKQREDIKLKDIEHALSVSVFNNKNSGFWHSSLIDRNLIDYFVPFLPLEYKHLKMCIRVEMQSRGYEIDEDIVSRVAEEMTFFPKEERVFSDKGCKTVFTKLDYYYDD
Sequence of Luciferin 4-monooxygenase (Photinus pyralis) (P08659 whole entry, looked up): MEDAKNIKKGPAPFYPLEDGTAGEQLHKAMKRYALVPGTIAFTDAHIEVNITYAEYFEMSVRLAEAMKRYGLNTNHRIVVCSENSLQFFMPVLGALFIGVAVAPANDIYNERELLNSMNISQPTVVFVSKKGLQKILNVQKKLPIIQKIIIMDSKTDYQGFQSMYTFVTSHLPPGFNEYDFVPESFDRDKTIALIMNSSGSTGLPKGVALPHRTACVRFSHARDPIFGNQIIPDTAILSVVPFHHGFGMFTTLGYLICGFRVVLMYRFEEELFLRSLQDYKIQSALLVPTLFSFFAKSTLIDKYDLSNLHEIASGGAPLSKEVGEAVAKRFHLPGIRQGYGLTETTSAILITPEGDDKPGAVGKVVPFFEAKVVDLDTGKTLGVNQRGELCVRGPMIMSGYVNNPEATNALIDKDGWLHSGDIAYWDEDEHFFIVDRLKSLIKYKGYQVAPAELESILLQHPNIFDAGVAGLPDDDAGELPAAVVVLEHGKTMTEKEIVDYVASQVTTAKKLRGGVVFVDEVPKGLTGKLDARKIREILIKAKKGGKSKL

On to `COCCOC(=O)N1C(=O)[C@@]2(c3cc(C#CC4=CCCCC4)ccc31)[C@H](c1ccc(OCCO)cc1)N1[C@H](c3ccccc3)[C@H](c3ccccc3)OC(=O)[C@H]1[C@@H]2C(=O)N1CCCCCCC1`, for which the composite z-score in experiment [1] was 1.11; in experiment [2], 0.929; in experiment [3] it was 0.267; in experiment [4] it was 0.818; in experiment [5] it was 1.41; in [6], 1.42. Further, the composite z-score came to 1.21 in [8]; 0.743 in [9]; 0.266 in experiment [11]; 0.945 in [16]; 1.05 in experiment [17]; 0.984 in experiment [18]. Besides, the composite z-score is 0.84 in experiment [19] and 1.91 in experiment [20]. The z-score in [7] was -0.744; in experiment [10], -2.78 (inactive); in experiment [12], -4.59 (inactive); in experiment [13], -1.17 (inactive); in [14], -0.698 (inactive); in experiment [15], -1.13 (inactive).

On to `C=CC[C@]1(C(=O)NCc2ccccc2)COC(c2ccc(OCCCO)cc2)=N1`, for which the composite z-score was 0.16 in experiment [1]; -0.0156 in experiment [2]; -0.19 in experiment [3]; 0.295 in experiment [4]; -0.431 in experiment [5]; -0.87 in experiment [6]. The composite z-score in experiment [8] is -0.95; in [9], 1.02; in [11], 0.602; in experiment [16], -0.479; in experiment [17], 0.0503; in [18], 0.29. For the same molecule, the composite z-score in experiment [19] was 1.52; in experiment [20] it was -0.88. Further, the z-score was 1.03 in experiment [7]; -0.218 (inactive) in experiment [10]; -3.63 (inactive) in experiment [12]; 0.271 (inactive) in experiment [13]; 1.38 (inactive) in [14]; -0.505 (inactive) in experiment [15].

As for `Cc1ccc(F)cc1S(=O)(=O)N[C@@H]1CCN(Cc2ccc3[nH]ccc3c2)C1`, the composite z-score is 0.426 in [1]; 0.479 in [2]; -0.105 in experiment [3]; -0.0254 in experiment [4]; 1.06 in experiment [5]; 0.561 in experiment [6]. For the same molecule, the composite z-score in experiment [8] is 0.543; in experiment [9] it was 0.0689; in [11] it was -0.159; in experiment [16], 0.874; in [17], -0.0403; in experiment [18], 0.247. Moreover, the results for the composite z-score in [19] and in experiment [20] were 0.608 and 0.711, respectively. The z-score in experiment [7] is 0.316; in experiment [10], 0.175 (inactive); in experiment [12], -2.99 (inactive); in [13], 1.17 (inactive); in experiment [14], -0.147 (inactive); in [15], 0.49 (inactive).

As to `COCCOC(=O)N1C(=O)[C@@]2(c3ccccc31)[C@H](c1ccc(OCCO)cc1)N1[C@H](c3ccccc3)[C@H](c3ccccc3)OC(=O)[C@H]1[C@@H]2C(=O)N1CCN(c2ncccn2)CC1`, the composite z-score in [1] was determined as 0.46; in experiment [2] it was 1.2; in experiment [3] it was 0.929; in [4], 0.869; in experiment [5] it was 1.43; in experiment [6] it was 1.69. In addition, the composite z-score amounted to 1.37 in experiment [8]; 1.04 in experiment [9]; 0.453 in [11]; 0.826 in experiment [16]; 0.134 in experiment [17]; 0.819 in experiment [18]. Further, the composite z-score in [19] is 0.794; in experiment [20], 1.86. Moreover, the z-score in [7] is -1.03; in experiment [10] it was -0.135 (inactive); in experiment [12], -2 (inactive); in experiment [13], -0.266 (inactive); in experiment [14], 0.22 (inactive); in experiment [15], 4.01 (inactive).

In the case of `CC(C)C[C@H]1NC(=O)[C@@]23C(=O)N[C@@H](Cc4ccccc4)C2[C@H](C)[C@@]2(C)O[C@H]2C3/C=C/C/C=C\CNC(=O)[C@@H]2CCCN2C1=O` (stereo not given in full), the composite z-score was -0.17 in experiment [1]; -0.0447 in experiment [2]; -0.171 in [3]; 0.789 in experiment [4]; 0.614 in [5]; 0.829 in [6]. The composite z-score in experiment [8] is 0.661; in experiment [9] it was 0.032; in experiment [11] it was 0.275; in experiment [16], -0.362; in [17], -0.0471; in [18], -0.056. In addition, the composite z-score was -0.0683 in [19] and 1.55 in experiment [20]. The z-score in [7] was -0.0387; in experiment [10], -0.575 (inactive); in experiment [12] it was -0.264 (inactive); in experiment [13] it was 0.341 (inactive); in experiment [14] it was 0.13 (inactive); in experiment [15], 0.865 (inactive).
